# Measured values published in PubChem BioAssay (EPA / NIEHS).
# Where “and” joins values, the source holds several entries; their conditions need not be identical. Equal entries are not always repeated. A structure can be active in one record and inactive in another. Calls of active or inactive are those of the source. How the source made its calls: active means hit-call score of the fitted dose curve at least 0.9, where 1 is the maximum; inactive means score below 0.9.
# Columns and labels:
# [1] = read-out: Basic fibroblast growth factor (bFGF), FGF2 (gene 2247); experiment: BSK_MyoF_bFGF: BioMAP Diversity Plus: MyoF Assay for Basic fibroblast growth factor (bFGF) Biomarker Activity (AID 2284246); settings: primary human lung fibroblasts
# Outline: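 Fibroblasts from human lung, 24 h dosing. bFGF by ELISA; gain of signal over DMSO.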
# [2] = read-out: Collagen IV, COL4A1 (gene 1282); experiment: BSK_MyoF_CollagenIV: BioMAP Diversity Plus: MyoF Assay for Collagen IV Biomarker Activity (AID 2284247); settings: primary human lung fibroblasts
# Outline: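 Lung fibroblasts (human primary) treated with chemicals were assayed after 24 h for Collagen IV using an ELISA, with DMSO serving as negative control and baseline for a positive-direction fit.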
# [3] = read-out: Monokine induced gamma interferon (MIG), CXCL9 (gene 4283); experiment: BSK_KF3CT_MIG: BioMAP Diversity Plus: KF3CT Assay for Monokine induced gamma interferon (MIG) Biomarker Activity (AID 2284248); settings: primary human keratinocytes with fibroblasts
# Outline: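 MIG in dosed human skin co-cultures was measured by ELISA at 24 h, relative to DMSO.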
# [4] = read-out: Vascular cell adhesion molecule 1 (VCAM1), VCAM1 (gene 7412); experiment: BSK_BF4T_VCAM1: BioMAP Diversity Plus: BF4T Assay for Vascular cell adhesion molecule 1 (VCAM1) Biomarker Activity (AID 2284249); settings: primary human bronchial epithelial cells with fibroblasts
# Outline: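 Cell-surface VCAM-1 quantified by ELISA after 24 h chemical exposure of human bronchial epithelial/dermal fibroblast co-cultures, with SRB staining in parallel wells for cytotoxicity; DMSO baseline, positive-direction fitting.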
# [5] = read-out: Collagen I, COL1A1 (gene 1277); experiment: BSK_hDFCGF_CollagenI: BioMAP Diversity Plus: hDFCGF Assay for Collagen I Biomarker Activity (AID 2284250); settings: primary human foreskin fibroblasts
# Protocol: BSK_hDFCGF is a cell-based, multiplexed-readout assay that uses foreskin fibroblast, a human skin primary cell, with measurements taken at 24 hours after chemical dosing in a 96-well plate.BSK_hDFCGF_CollagenI is an assay component measured in the BSK_hDFCGF assay. It measures Collagen I antibody related to regulation of gene protein expression using ELISA technology.Data from the assay component BSK_hDFCGF_CollagenI was analyzed at the endpoint, BSK_hDFCGF_CollagenI, in the positive analysis fitting direction relative to DMSO as the negative control and baseline of activity. Using a type of binding reporter, gain or loss-of-signal activity can be used to understand protein changes. To generalize the intended target to other relatable targets, this assay endpoint is annotated to the 'cell adhesion molecules' intended target family, where the subfamily is 'collagen'.
# (§1) The levels of cell surface (or secreted, indicated by the prefix "s") biomarker endpoints were measured by ELISA. Overt cytotoxicity to cells in confluent adherent cultures (all systems other than the BT system) was assessed by measuring total protein levels using sulforhodamine B (SRB) staining in parallel cultures at the time of biomarker measurements, indicated as SRB endpoints. For proliferation assays for adherent cell types, individual cell types are cultured at sub-confluence and relative cell numbers quantified by SRB staining at time points optimized for each system (48 h: 3C and CASM3C systems; 72 h: BT and HDF3CGF systems; 96 h: SAg system). SRB was performed by staining cells with 0.1% SRB after fixation with 10% TCA and reading wells at 560 nm.Viability and proliferation of PBMC (T cells) was quantified by Alamar Blue reduction for the SAg and BT systems. For PBMC viability (referred to as PBMC Cytotoxicity within the assay endpoint names), cells were plated (75,000/well in a 96-well plate) and then chemical samples added for 1 h before addition of activators, SEB and TSST-1 (20 ng/mL final concentration each). Cells were incubated for 90 h. Then, Alamar Blue (20 uL/well) (Invitrogen, Cat DAL1100) was added for 6 h, and the plates were read with a fluorescence microplate reader at 546/580 nm (excitation/emission). For PBMC proliferation, cells were plated and activated as above but incubated for only 16 h prior to addition of Alamar Blue. Plates were read after 6 h.
# [6] = read-out: Interferon-inducible T-cell alpha chemoattractant (ITAC), CXCL11 (gene 6373); experiment: BSK_hDFCGF_ITAC: BioMAP Diversity Plus: hDFCGF Assay for Interferon-inducible T-cell alpha chemoattractant (ITAC) Biomarker Activity (AID 2284251); settings: primary human foreskin fibroblasts
# Outline: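 Measured by ELISA, the chemokine level serves as the endpoint in human skin fibroblast primary cultures 24 h after compound addition. Increases relative to DMSO-treated wells define activity.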
# [7] = read-out: Plasminogen activator inhibitor-1 (PAI1), SERPINE1 (gene 5054); experiment: BSK_KF3CT_PAI1: BioMAP Diversity Plus: KF3CT Assay for Plasminogen activator inhibitor-1 (PAI1) Biomarker Activity (AID 2284252); settings: primary human keratinocytes with fibroblasts
# Outline: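 In this co-culture of primary human keratinocytes and foreskin fibroblasts, PAI-1 was measured by ELISA at 24 h and fitted upward from DMSO.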
# [8] = read-out: Monocyte Chemoattractant Protein-1 (MCP1), CCL2 (gene 6347); experiment: BSK_IMphg_MCP1: BioMAP Diversity Plus: IMphg Assay for Monocyte Chemoattractant Protein-1 (MCP1) Biomarker Activity (AID 2284253); settings: primary human endothelial cells with macrophages
# Protocol: BSK_IMphg is a cell-based, multiplexed-readout assay that uses venular endothelial cells and macrophages, a human vascular primary cell, with measurements taken at 24 hours after chemical dosing in a microplate: 96-well plate.BSK_IMphg_MCP1 is an assay component measured in the BSK_IMphg assay. It measures MCP-1 antibody related to regulation of gene expression using ELISA technology.Data from the assay component BSK_IMphg_MCP1 was analyzed at the endpoint, BSK_IMphg_MCP1, in the positive analysis fitting direction relative to DMSO as the negative control and baseline of activity. Using a type of binding reporter, gain or loss-of-signal activity can be used to understand protein changes. To generalize the intended target to other relatable targets, this assay endpoint is annotated to the 'cytokine' intended target family, where the subfamily is 'chemotactic factor'.
# as §1
# [9] = read-out: Interleukin-8 (IL8), CXCL8 (gene 3576); experiment: BSK_KF3CT_IL8: BioMAP Diversity Plus: KF3CT Assay for Interleukin-8 (IL8) Biomarker Activity (AID 2284254); settings: primary human keratinocytes with fibroblasts
# Outline: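 Using parallel SRB-stained cultures to flag overt toxicity, the study quantified IL-8 by ELISA in human keratinocyte–foreskin fibroblast co-cultures 24 h after dosing, with DMSO as negative control and baseline.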
# [10] = read-out: Macrophage Inflammatory Protein-1 Alpha (MIP1a), CCL3 (gene 6348); experiment: BSK_IMphg_MIP1a: BioMAP Diversity Plus: IMphg Assay for Macrophage Inflammatory Protein-1 Alpha (MIP1a) Biomarker Activity (AID 2284255); settings: primary human endothelial cells with macrophages
# Outline: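 MIP-1a protein levels were quantified by ELISA after 24 h treatment of human endothelial cell–macrophage co-cultures, compared with DMSO. Parallel cultures were fixed with TCA and stained with 0.1% SRB to gauge overt cytotoxicity.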
smiles,measurement,setting,value
O=C(O)C(F)(F)C(F)(F)C(F)(F)C(F)(F)C(F)(F)C(F)(F)C(F)(F)C(F)(F)F,outcome,[1],inactive
same,AC50,[2],18.9 µM (active) and 13.9 µM (active)
same,outcome,[3],inactive
same,AC50,[4],12.9 µM (active) and 11 µM (active)
same,outcome,[5],inactive
same,AC50,[6],47.9 µM (active) and 47.8 µM (active)
same,AC50,[7],48.2 µM (active) and 41.7 µM (active)
same,outcome,[8],inactive
same,outcome,[9],inactive
same,outcome,[10],inactive
O=S(=O)(O)C(F)(F)C(F)(F)C(F)(F)C(F)(F)F,outcome,[1],inactive
same,outcome,[2],inactive
same,outcome,[3],inactive
same,outcome,[4],inactive
same,outcome,[5],inactive
same,outcome,[6],inactive
same,outcome,[7],inactive
same,outcome,[8],inactive
same,outcome,[9],inactive
same,outcome,[10],inactive
NS(=O)(=O)C(F)(F)C(F)(F)C(F)(F)C(F)(F)C(F)(F)C(F)(F)C(F)(F)C(F)(F)F,AC50,[1],45.6 µM (active) and 45.4 µM (active)
same,AC50,[2],7.27 µM (active) and 7.31 µM (active)
same,AC50,[3],27.9 µM (active) and 51.6 µM (active)
same,AC50,[4],24.8 µM (active) and 23.3 µM (active)
same,outcome,[5],inactive
same,AC50,[6],8.34 µM (active) and 8.29 µM (active)
same,AC50,[7],40.7 µM (active) and 21.7 µM (active)
same,AC50,[8],45.2 µM (active) and 50.4 µM (active)
same,AC50,[9],37.2 µM (active) and 22.3 µM (active)
same,AC50,[10],54.8 µM (active) and 43.3 µM (active)
Oc1c(Cl)c(Cl)c(Cl)c(Cl)c1Cl,AC50,[1],33.5 µM (active)
same,AC50,[2],30.6 µM (active)
O=C(O)C(F)(F)C(F)(F)C(F)(F)C(F)(F)C(F)(F)F,outcome,[1],inactive
same,outcome,[2],inactive
same,outcome,[3],inactive
same,outcome,[4],inactive
same,outcome,[5],inactive
same,outcome,[6],inactive
same,outcome,[7],inactive
same,outcome,[8],inactive
same,outcome,[9],inactive
same,outcome,[10],inactive
O=S(=O)(O)C(F)(F)C(F)(F)C(F)(F)C(F)(F)C(F)(F)C(F)(F)F,outcome,[1],inactive
same,outcome,[2],inactive
same,outcome,[3],inactive
same,outcome,[4],inactive
same,outcome,[5],inactive
same,outcome,[6],inactive
same,outcome,[7],inactive
same,outcome,[8],inactive
same,outcome,[9],inactive
same,outcome,[10],inactive
COc1ccc(O)c(C(C)(C)C)c1,outcome,[3],inactive
same,outcome,[5],inactive
same,outcome,[6],inactive
same,outcome,[7],inactive
same,outcome,[9],inactive
Sc1ccccc1,outcome,[1],inactive
same,outcome,[2],inactive
O=C(O)C(F)(F)C(F)(F)C(F)(F)C(F)(F)C(F)(F)C(F)(F)C(F)(F)C(F)(F)C(F)(F)F,AC50,[1],56.9 µM (active) and 55.4 µM (active)
same,AC50,[2],7.07 µM (active) and 7.44 µM (active)
same,AC50,[3],50.1 µM (active) and 45.2 µM (active)
same,AC50,[4],11.8 µM (active) and 14.2 µM (active)
same,outcome,[5],inactive
same,AC50,[6],19 µM (active) and 22 µM (active)
same,AC50,[7],41.7 µM (active) and 33.4 µM (active)
same,AC50,[8],46.9 µM (active) and 53.7 µM (active)
same,AC50,[9],44.9 µM (active)
same,outcome,[9],inactive
same,AC50,[10],47 µM (active) and 33.7 µM (active)
